# Measured values as given in the supplement of paper PMC10515830.
# Where a name gives a salt, the structure may show the parent alone.
# Key:
# Settings in all cases: 10 µM; exposure time 6 h
# [1] = system: Danio rerio larvae (5 dpf); experiment: difference in excitability vs DMSO (percentage points); higher = more excitable than DMSO
# How it was run: (§1)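 Wild-type zebrafish larvae at 5 dpf were kept in 96-well plates and exposed for 6 h to 100 µL egg water holding library compound at a final concentration of 10 µM. From 3 h into exposure, the plates were held at 28.5 ℃ and photographed every 6 s through a 3-h programme of moving lines and 100 ms, 400Hz tones. Each behaviour was scored by Z-LaP Tracker, a DeepLabCut model, and averaged over 48 larvae per compound. Every value gives the compound mean minus the vehicle control mean, in percentage points.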
# [2] = system: Danio rerio larvae (5 dpf); experiment: difference in startle response vs DMSO (percentage points); higher = stronger startle than DMSO
# How it was run: as §1
# [3] = system: Danio rerio larvae (5 dpf); experiment: difference in activity during first hour vs DMSO (percentage points); higher = more activity than DMSO
# How it was run: as §1
# [4] = system: Danio rerio larvae (5 dpf); experiment: difference in habituation to acoustic stimuli vs DMSO (percentage points); higher = more habituation than DMSO
# How it was run: as §1
# [5] = system: Danio rerio larvae (5 dpf); experiment: difference in combined optomotor response to red, green and blue moving lines vs DMSO (percentage points); higher = stronger optomotor response than DMSO
# How it was run: as §1
Compound,difference in excitability [1],difference in startle response [2],difference in activity during first hour [3],difference in habituation to acoustic stimuli [4],difference [5]
N#Cc1ccc(C(c2ccc(C#N)cc2)n2cncn2)cc1 [Letrozole],4.92,-5.86,-6.93,-3.28,0.376
COc1cccc2c1C(=O)c1c(O)c3c(c(O)c1C2=O)C[C@@](O)(C(=O)CO)C[C@@H]3O[C@H]1C[C@H](N)[C@@H](O)[C@H](C)O1 [Epirubicin (hydrochloride)],9.14,0.312,-7.5,5.65,1.76
Nc1[nH]c(=O)ncc1F [5-Fluorocytosine],0.317,1.12,-10.7,-2.78,2.67
CCCCNc1cc(C(=O)O)cc(S(N)(=O)=O)c1Oc1ccccc1 [Bumetanide],5.57,-2.75,5.52,-3.24,3.54
Cc1ccc(Cl)c(Nc2ccccc2C(=O)O)c1Cl [Meclofenamate (sodium salt)],11.1,12.4,-18,-13.1,-19.7
CCCc1cc(=O)[nH]c(=S)[nH]1 [Propylthiouracil],7.08,1.86,3.37,-0.81,1.84
Cc1cn[nH]c1 [Fomepizole],-1.56,-0.451,3.73,2.38,-2.44
O=C(O)COCCN1CCN([C@H](c2ccccc2)c2ccc(Cl)cc2)CC1 [(R)-Cetirizine (hydrochloride)],5.78,-3.02,-1.26,6.23,5.37
C[C@H]1CN(C[C@H](Cc2ccccc2)C(=O)NCC(=O)O)CC[C@@]1(C)c1cccc(O)c1 [Alvimopan],3.61,0.764,-3.96,3.02,-3.48
CCCSc1ccc2[nH]c(NC(=O)OC)nc2c1 [Albendazole],17.3,4.02,4.4,0.0113,3
COC(=O)Nc1nc2cc(C(=O)c3ccccc3)ccc2[nH]1 [Mebendazole],9.6,-4.07,8.64,0.057,4.46
CCCN(CCc1cccs1)[C@H]1CCc2c(O)cccc2C1 [Rotigotine],20.1,-3.78,-23.8,-14.4,-15.9
CC(=O)OCC(=O)[C@@]1(O)CC[C@H]2[C@@H]3CCC4=CC(=O)CC[C@]4(C)[C@H]3C(=O)C[C@@]21C [Cortisone Acetate],2.07,-1.29,1.26,3.11,-0.38
COC(=O)CCc1ccc(OCC(O)CNC(C)C)cc1 (stereo not given) [Esmolol (hydrochloride)],-2.69,4.98,5.19,-2.83,10.6
OC[C@@H](O)[C@@H](O)[C@H](O)[C@H](O)CO [D-Mannitol],1.16,-0.914,5.26,3.53,4.85
CCCc1nc2c(C)cc(-c3nc4ccccc4n3C)cc2n1Cc1ccc(-c2ccccc2C(=O)O)cc1 [Telmisartan],14.6,-11.8,9.61,-3.85,-8.32
C[N+](C)(C)C[C@H](O)CC(=O)[O-] [L-Carnitine],-2.51,-2.46,8.51,4,3.58
N[C@H](C(=O)O)[C@H](O)c1ccc(O)c(O)c1 [Droxidopa],0.975,0.64,3.89,5.02,2.12
COc1ccc2c(c1)c(CC(=O)O)c(C)n2C(=O)c1ccc(Cl)cc1 [Indomethacin],-1.03,1.79,2.47,6.54,1.47
COc1ccccc1OCCNCC(O)COc1cccc2[nH]c3ccccc3c12 (stereo not given) [Carvedilol],21.2,2.07,-3.13,0.913,3.65
CCN1C(=O)NC(c2ccccc2)C1=O (stereo not given) [Ethotoin],-4.35,11.7,-2.99,0.909,-3.6
CO[C@@H]1[C@H](N(C)C(=O)c2ccccc2)C[C@H]2O[C@]1(C)n1c3ccccc3c3c4c(c5c6ccccc6n2c5c31)C(=O)NC4,-5.3,-4.96,4.11,8.1,0.314
C[C@@H](O)[C@H]1C(=O)N2C(C(=O)O)=C(S[C@@H]3CN[C@H](C(=O)N(C)C)C3)[C@H](C)[C@H]12 [Meropenem (hydrate)],3.3,-1.18,0.0616,-0.499,3.61
